Assay results from the supplement of paper PMC10849652.
About 7,900 targets were measured; listed, in parts, are those with a hit and a random draw of the rest. About 0.6% of all pairs of compound and target were hits.

Compound: O=C(CCCCCCC(=O)Nc1ccccc1)NO [vorinostat]
Test: log2 fold change, soluble protein after heating vs DMSO (PISA); higher = thermal stabilisation; K562 cells, 10 uM, 30 min; active = over 0.2 and 3.5 SD of the protein, either way, in both replicates (recomputed)
Summary of the method: (§1)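 Soluble protein was quantified by TMTpro 16plex LC-MS/MS after channel sums were equalised. It was obtained as the supernatant after 21,000xg for 90 min from pooled aliquots of K562 cells (2×10^6 cells/mL, 10 μM compound, 30 min) heated for 3 min across 48°C-58°C and extracted in PBS with 0.5% NP-40 at 4°C. Thermal stability values are relative to control samples and come from duplicates. They are given as log2 fold changes.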

Sequence of UniProt P00846 (P00846 whole entry, looked up): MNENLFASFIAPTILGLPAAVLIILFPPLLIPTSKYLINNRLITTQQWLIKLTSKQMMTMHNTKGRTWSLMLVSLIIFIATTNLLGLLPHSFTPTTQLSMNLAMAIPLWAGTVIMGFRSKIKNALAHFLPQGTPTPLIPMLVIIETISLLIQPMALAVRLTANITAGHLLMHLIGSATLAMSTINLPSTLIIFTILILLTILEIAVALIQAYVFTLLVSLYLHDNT
Sequence of UniProt Q9UBD5 (Q9UBD5 whole entry, looked up): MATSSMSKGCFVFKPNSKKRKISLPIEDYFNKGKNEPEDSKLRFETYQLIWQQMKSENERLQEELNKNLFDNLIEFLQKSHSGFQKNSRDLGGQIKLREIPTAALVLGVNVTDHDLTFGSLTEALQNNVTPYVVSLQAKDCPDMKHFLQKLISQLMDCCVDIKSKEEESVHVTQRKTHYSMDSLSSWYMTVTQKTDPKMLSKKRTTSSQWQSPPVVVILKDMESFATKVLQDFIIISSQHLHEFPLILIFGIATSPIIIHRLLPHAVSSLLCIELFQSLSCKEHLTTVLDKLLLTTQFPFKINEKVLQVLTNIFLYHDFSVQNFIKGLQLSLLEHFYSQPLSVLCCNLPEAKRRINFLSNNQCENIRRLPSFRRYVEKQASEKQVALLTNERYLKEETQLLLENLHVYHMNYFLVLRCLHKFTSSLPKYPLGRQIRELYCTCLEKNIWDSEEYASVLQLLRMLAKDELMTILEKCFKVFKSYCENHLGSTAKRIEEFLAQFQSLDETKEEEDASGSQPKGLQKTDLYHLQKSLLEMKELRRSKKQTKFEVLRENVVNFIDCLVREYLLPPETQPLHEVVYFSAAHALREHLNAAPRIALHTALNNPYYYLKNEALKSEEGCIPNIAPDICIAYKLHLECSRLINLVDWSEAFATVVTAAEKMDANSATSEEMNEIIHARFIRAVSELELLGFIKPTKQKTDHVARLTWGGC
Sequence of UniProt P46934 (P46934 whole entry, looked up): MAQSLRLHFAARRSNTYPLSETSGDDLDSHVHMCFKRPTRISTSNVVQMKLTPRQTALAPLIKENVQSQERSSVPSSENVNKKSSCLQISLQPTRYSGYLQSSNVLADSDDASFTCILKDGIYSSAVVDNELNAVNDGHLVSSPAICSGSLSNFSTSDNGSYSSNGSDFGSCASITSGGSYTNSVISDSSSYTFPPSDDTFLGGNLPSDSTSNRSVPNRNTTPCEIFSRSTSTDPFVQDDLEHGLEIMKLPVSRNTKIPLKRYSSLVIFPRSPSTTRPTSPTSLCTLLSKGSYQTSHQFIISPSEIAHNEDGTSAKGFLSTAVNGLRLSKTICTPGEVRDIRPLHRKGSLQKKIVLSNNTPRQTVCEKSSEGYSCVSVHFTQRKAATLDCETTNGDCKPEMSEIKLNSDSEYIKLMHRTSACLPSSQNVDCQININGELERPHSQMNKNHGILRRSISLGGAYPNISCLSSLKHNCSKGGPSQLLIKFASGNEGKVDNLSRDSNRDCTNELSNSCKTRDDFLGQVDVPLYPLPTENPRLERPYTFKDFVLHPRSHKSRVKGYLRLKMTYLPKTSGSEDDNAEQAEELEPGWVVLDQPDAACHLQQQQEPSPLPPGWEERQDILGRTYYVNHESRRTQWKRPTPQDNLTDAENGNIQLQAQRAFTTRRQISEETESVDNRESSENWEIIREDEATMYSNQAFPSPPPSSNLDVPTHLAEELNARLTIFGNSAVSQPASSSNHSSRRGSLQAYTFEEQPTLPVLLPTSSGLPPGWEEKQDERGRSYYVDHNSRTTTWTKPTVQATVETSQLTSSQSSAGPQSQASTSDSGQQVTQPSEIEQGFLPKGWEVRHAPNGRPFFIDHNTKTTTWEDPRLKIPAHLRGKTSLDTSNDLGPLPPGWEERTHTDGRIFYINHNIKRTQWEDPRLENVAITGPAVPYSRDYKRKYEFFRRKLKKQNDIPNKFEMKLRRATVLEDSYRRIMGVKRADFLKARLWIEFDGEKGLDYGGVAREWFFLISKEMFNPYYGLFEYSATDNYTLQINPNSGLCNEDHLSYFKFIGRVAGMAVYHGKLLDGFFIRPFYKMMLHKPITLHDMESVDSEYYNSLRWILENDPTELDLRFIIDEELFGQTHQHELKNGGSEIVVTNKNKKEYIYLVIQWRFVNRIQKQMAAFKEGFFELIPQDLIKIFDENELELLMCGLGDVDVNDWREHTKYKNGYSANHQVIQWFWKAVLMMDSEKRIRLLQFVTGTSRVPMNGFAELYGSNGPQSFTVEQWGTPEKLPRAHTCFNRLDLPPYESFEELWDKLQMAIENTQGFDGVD
Sequence of UniProt Q00013 (Q00013 whole entry, looked up): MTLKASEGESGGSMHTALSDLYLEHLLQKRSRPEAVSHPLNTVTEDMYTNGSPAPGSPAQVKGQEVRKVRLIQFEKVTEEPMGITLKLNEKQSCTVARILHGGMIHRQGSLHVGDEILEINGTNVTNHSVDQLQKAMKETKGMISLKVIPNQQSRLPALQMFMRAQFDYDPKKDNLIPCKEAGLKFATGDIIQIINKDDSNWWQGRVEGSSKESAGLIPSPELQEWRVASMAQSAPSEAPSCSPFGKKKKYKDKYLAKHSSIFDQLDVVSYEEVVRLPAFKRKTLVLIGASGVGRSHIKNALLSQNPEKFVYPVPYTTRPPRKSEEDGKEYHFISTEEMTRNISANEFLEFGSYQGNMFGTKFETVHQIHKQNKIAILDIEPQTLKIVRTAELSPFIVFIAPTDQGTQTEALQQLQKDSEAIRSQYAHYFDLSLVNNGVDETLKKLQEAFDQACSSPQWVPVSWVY
Sequence of UniProt Q9H1E3 (Q9H1E3 whole entry, looked up): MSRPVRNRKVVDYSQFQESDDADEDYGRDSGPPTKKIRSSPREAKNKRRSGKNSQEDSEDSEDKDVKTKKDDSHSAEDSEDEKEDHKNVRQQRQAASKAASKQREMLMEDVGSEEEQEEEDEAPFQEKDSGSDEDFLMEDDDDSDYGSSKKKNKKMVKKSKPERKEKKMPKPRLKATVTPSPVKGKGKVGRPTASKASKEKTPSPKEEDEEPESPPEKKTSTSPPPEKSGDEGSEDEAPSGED
Sequence of UniProt Q14978 (Q14978 whole entry, looked up): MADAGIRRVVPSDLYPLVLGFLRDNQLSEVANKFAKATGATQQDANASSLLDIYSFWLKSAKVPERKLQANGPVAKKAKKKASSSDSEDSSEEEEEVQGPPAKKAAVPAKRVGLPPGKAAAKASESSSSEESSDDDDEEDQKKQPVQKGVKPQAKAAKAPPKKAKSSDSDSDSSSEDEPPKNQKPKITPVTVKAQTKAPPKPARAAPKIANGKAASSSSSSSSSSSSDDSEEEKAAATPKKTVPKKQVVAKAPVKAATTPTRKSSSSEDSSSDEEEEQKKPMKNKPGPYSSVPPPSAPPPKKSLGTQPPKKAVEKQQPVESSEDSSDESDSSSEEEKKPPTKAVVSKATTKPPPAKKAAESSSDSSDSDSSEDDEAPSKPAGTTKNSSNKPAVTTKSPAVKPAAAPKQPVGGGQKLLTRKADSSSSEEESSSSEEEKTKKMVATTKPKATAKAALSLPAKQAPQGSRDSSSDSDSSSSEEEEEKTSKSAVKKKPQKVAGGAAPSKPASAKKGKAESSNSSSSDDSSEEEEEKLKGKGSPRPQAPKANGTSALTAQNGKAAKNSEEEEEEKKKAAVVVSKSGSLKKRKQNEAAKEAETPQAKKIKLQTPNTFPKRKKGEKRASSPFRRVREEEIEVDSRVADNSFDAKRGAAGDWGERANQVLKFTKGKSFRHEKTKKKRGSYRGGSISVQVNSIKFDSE
Sequence of UniProt P43246 (P43246 whole entry, looked up): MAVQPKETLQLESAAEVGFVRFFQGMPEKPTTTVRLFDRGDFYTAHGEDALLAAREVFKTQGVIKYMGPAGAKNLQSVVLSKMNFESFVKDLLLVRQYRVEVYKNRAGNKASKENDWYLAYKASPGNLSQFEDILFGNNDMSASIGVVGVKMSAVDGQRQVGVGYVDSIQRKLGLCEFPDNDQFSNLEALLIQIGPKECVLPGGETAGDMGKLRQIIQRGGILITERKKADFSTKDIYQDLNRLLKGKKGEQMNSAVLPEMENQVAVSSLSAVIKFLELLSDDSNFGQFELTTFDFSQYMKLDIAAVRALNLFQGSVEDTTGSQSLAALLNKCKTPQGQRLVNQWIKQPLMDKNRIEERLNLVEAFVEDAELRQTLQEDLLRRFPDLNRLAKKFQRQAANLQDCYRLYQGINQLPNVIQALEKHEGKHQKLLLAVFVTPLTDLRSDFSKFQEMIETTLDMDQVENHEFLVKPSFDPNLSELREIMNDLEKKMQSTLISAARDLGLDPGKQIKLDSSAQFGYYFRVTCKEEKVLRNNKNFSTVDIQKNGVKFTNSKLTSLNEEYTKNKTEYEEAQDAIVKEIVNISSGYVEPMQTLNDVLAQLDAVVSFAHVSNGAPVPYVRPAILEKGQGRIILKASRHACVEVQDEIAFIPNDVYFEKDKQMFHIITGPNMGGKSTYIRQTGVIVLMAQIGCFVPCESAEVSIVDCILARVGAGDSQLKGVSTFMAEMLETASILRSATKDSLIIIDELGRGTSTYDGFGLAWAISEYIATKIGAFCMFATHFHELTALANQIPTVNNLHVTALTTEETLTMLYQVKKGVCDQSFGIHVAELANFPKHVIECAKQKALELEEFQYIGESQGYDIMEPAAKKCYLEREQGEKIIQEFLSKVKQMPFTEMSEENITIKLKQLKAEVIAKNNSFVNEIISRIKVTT
Sequence of UniProt O14950 (O14950 whole entry, looked up): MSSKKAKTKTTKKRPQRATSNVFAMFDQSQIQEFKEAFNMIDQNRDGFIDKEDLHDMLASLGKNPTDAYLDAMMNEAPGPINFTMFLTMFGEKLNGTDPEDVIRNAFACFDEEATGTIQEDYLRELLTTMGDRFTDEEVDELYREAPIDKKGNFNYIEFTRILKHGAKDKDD
Sequence of UniProt O95169 (O95169 whole entry, looked up): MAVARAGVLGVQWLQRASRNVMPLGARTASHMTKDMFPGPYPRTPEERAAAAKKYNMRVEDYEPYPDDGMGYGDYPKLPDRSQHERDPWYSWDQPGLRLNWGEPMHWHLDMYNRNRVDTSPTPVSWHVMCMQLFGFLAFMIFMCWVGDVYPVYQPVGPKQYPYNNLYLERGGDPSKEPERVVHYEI

log2 fold change, inactive:
MSH2 (UniProt P43246) 0.032
MT-ATP6 (UniProt P00846) -0.007
MRPS2 (UniProt Q9Y399) 0.096
NOB1 (UniProt Q9ULX3) 0.093
MPP1 (UniProt Q00013) 0.093
NUCKS1 (UniProt Q9H1E3) -0.08
ORC3 isoform 2 (UniProt Q9UBD5) 0.236
NOLC1 isoform 2 (UniProt Q14978) 0.009
NEDD4 isoform 4 (UniProt P46934) -0.04
MRPS22 (UniProt P82650) 0.131
MSTO1 (UniProt Q9BUK6) 0.053
NCAPD2 (UniProt Q15021) 0.058
MYL12B (UniProt O14950) -0.004
NEU1 (UniProt Q99519) 0.159
NA, A0A096LPI6 -0.02
MRPS33 (UniProt Q9Y291) 0.035

Compound: O=C(CCCCCCNC(=O)c1cnc(N(c2ccccc2)c2ccccc2Cl)nc1)NO [citarinostat]
Test: as above
Summary of the method: as §1

log2 fold change, inactive:
NFATC2 (UniProt Q13469) 0.101
MRPS18B (UniProt Q9Y676) -0.03
PACS1 (UniProt Q6VY07) -0.012
NUP205 (UniProt Q92621) 0.101
NA, A0A0B4J2A0 0.029
OSBP (UniProt P22059) 0.03
MKNK1 (UniProt Q9BUB5) 0.025
NMNAT1 (UniProt Q9HAN9) -0.033
MRPS25 (UniProt P82663) 0.073
NME1 isoform 2 (UniProt P15531) -0.089
MRPL47 (UniProt Q9HD33) -0.087
NDUFA12 (UniProt Q9UI09) 0.07
MOV10 (UniProt Q9HCE1) -0.054
MTHFD1, A0A384N5Y3 0.024
MRPS5 (UniProt P82675) 0.023
NFATC2IP (UniProt Q8NCF5) 0.075
NOL11 (UniProt Q9H8H0) 0.035
NDUFA6 (UniProt P56556) 0.036
OSBPL8 (UniProt Q9BZF1) 0.005
NOSIP (UniProt Q9Y314) 0.136
NR2C2 isoform 2 (UniProt P49116) -0.022
NDUFB8 (UniProt O95169) -0.016
NQO1 (UniProt P15559) 0.009
MSH2 (UniProt P43246) 0.089
MT-ATP6 (UniProt P00846) 0.097
MRPS2 (UniProt Q9Y399) 0.001
NOB1 (UniProt Q9ULX3) -0.003
MPP1 (UniProt Q00013) 0.036
NUCKS1 (UniProt Q9H1E3) -0.022
ORC3 isoform 2 (UniProt Q9UBD5) 0.023
NOLC1 isoform 2 (UniProt Q14978) 0.109
NEDD4 isoform 4 (UniProt P46934) 0.084
MRPS22 (UniProt P82650) 0.035
MSTO1 (UniProt Q9BUK6) 0.08
NCAPD2 (UniProt Q15021) 0.078
MYL12B (UniProt O14950) 0.045
NEU1 (UniProt Q99519) 0.087
NA, A0A096LPI6 0.022
MRPS33 (UniProt Q9Y291) 0.039
